# Experimental data as given in PMC8384837, “Expanding the binding specificity for RNA recognition by a PUF domain”.
# Columns and labels:
# Assay in all cases: yeast three-hybrid, YBZ-1, SC-Leu-His + 0.5 mM 3-AT, 4 days
# Conditions in all cases: tags: N-Gal4 AD-HA kept; label: inside an RPR1-promoter hybrid RNA with tandem MS2 sites; ssRNA
# [1] = target: PUM1 PUF domain R4-DHM (Homo sapiens, UniProt Q14671 828-1176, N971D;Q975M)
# Outline: (§1)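 The interaction score is the logarithmic change in variant frequency from input to selection. It uses log2, with a pseudocount of 1 for absent variants, and frequencies came from PCR-amplified, Illumina-sequenced repeat regions. The libraries were Pumilio-1 PUF domains randomized at the three base-contacting residues per repeat, co-expressed with matching RNA elements in strain YBZ-1 (LexA–MS2 coat fusion, HIS3 reporter). Plating lasted four days on SC-Leu (input) or SC-Leu-His + 0.5 mM 3-AT (selection).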
# [2] = target: PUM1 PUF domain R3-GCF (Homo sapiens, UniProt Q14671 828-1176, C935G;R936C;Q939F)
# PUM1 PUF domain R3-GCF, sequence (Q14671 828-1176 C935G/R936C/Q939F): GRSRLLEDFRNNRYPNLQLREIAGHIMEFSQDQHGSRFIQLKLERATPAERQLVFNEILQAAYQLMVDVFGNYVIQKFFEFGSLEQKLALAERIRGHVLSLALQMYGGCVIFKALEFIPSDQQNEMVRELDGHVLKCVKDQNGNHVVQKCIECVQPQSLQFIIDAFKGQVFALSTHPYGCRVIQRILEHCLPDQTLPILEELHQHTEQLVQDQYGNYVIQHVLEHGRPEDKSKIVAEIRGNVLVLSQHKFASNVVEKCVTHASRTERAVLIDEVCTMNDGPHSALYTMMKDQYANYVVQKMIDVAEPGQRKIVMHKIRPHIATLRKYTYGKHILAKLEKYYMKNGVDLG
# Outline: as §1
# [3] = target: PUM1 PUF domain R3-TGQ (Homo sapiens, UniProt Q14671 828-1176, C935T;R936G)
# PUM1 PUF domain R3-TGQ, sequence (Q14671 828-1176 C935T/R936G): as the sequence (Q14671 828-1176 C935G/R936C/Q939F) above, with G108T, C109G, F112Q counted along it
# Outline: as §1
# [4] = target: PUM1 PUF domain R8-AWR (Homo sapiens, UniProt Q14671 828-1176, N1122A;Y1123W;Q1126R)
# PUM1 PUF domain R8-AWR, sequence (Q14671 828-1176 N1122A/Y1123W/Q1126R): as the sequence (Q14671 828-1176 C935G/R936C/Q939F) above, with G108C, C109R, F112Q, N295A, Y296W, Q299R counted along it
# Outline: as §1
# [5] = target: PUM1 PUF domain R1-KRG (Homo sapiens, UniProt Q14671 828-1176, S863K;Q867G)
# PUM1 PUF domain R1-KRG, sequence (Q14671 828-1176 S863K/Q867G): as the sequence (Q14671 828-1176 C935G/R936C/Q939F) above, with S36K, Q40G, G108C, C109R, F112Q counted along it
# Outline: as §1
# [6] = target: PUM1 PUF domain R1-QRK (Homo sapiens, UniProt Q14671 828-1176, S863Q;Q867K)
# PUM1 PUF domain R1-QRK, sequence (Q14671 828-1176 S863Q/Q867K): as the sequence (Q14671 828-1176 C935G/R936C/Q939F) above, with S36Q, Q40K, G108C, C109R, F112Q counted along it
# Outline: as §1
# [7] = target: PUM1 PUF domain R5-RNP (Homo sapiens, UniProt Q14671 828-1176, C1007R;R1008N;Q1011P)
# PUM1 PUF domain R5-RNP, sequence (Q14671 828-1176 C1007R/R1008N/Q1011P): as the sequence (Q14671 828-1176 C935G/R936C/Q939F) above, with G108C, C109R, F112Q, C180R, R181N, Q184P counted along it
# Outline: as §1
# [8] = target: PUM1 PUF domain R5-KPM (Homo sapiens, UniProt Q14671 828-1176, C1007K;R1008P;Q1011M)
# PUM1 PUF domain R5-KPM, sequence (Q14671 828-1176 C1007K/R1008P/Q1011M): as the sequence (Q14671 828-1176 C935G/R936C/Q939F) above, with G108C, C109R, F112Q, C180K, R181P, Q184M counted along it
# Outline: as §1
# [9] = target: PUM1 PUF domain R2-LLL (Homo sapiens, UniProt Q14671 828-1176, N899L;Y900L;Q903L)
# PUM1 PUF domain R2-LLL, sequence (Q14671 828-1176 N899L/Y900L/Q903L): as the sequence (Q14671 828-1176 C935G/R936C/Q939F) above, with N72L, Y73L, Q76L, G108C, C109R, F112Q counted along it
# Outline: as §1
# PUM1 PUF domain R4-DHM, sequence (Q14671 828-1176 N971D/Q975M): as the sequence (Q14671 828-1176 C935G/R936C/Q939F) above, with G108C, C109R, F112Q, N144D, Q148M counted along it
sequence,measurement,setting,value
GGCUAGAACUAGUGGAUCCCCCGGCGCCCGGCGGCUCGAGCCCGGGUAAGUGUAAAUAGUCUGCAUGCCGCCGGGCGCCAUGCCUGCAGGUCGACUCUAGAAAACAUG,binding signal,[1],5.71 log2 enrichment (interaction score)
same,binding signal,[2],3.59 log2 enrichment (interaction score)
same,binding signal,[3],4.55 log2 enrichment (interaction score)
same,binding signal,[4],4.49 log2 enrichment (interaction score)
GGCUAGAACUAGUGGAUCCCCCGGCGCCCGGCGGCUCGAGCCCGGGUAAGUGUAAAUUGUCUGCAUGCCGCCGGGCGCCAUGCCUGCAGGUCGACUCUAGAAAACAUG,binding signal,[5],1.23 log2 enrichment (interaction score)
GGCUAGAACUAGUGGAUCCCCCGGCGCCCGGCGGCUCGAGCCCGGGUAAGUGUAAAUCGUCUGCAUGCCGCCGGGCGCCAUGCCUGCAGGUCGACUCUAGAAAACAUG,binding signal,[5],2.86 log2 enrichment (interaction score)
same,binding signal,[6],4.66 log2 enrichment (interaction score)
GGCUAGAACUAGUGGAUCCCCCGGCGCCCGGCGGCUCGAGCCCGGGUAAGUGUUAAUAGUCUGCAUGCCGCCGGGCGCCAUGCCUGCAGGUCGACUCUAGAAAACAUG,binding signal,[7],2.93 log2 enrichment (interaction score)
same,binding signal,[8],3.06 log2 enrichment (interaction score)
GGCUAGAACUAGUGGAUCCCCCGGCGCCCGGCGGCUCGAGCCCGGGUAAGUGUAAAGAGUCUGCAUGCCGCCGGGCGCCAUGCCUGCAGGUCGACUCUAGAAAACAUG,binding signal,[9],3.06 log2 enrichment (interaction score)
GGCUAGAACUAGUGGAUCCCCCGGCGCCCGGCGGCUCGAGCCCGGGUAAGCGUAAAUAGUCUGCAUGCCGCCGGGCGCCAUGCCUGCAGGUCGACUCUAGAAAACAUG,binding signal,[4],4.57 log2 enrichment (interaction score)
